From PubChem BioAssay come the findings set out here.

A number with no mark means an inactive call.

The nature of this assay: yeast growth modulation, basal conditions, primary screen, YJM789 clinical isolate, OD600, 24 h (AID 1089).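 Further: growth of clinical yeast isolate S. cerevisiae YJM 789 seeded 1000 cells per well; test concentration not given here.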 Conditions: S. cerevisiae YJM789 growth, higher = more signal, called active from +8 up or from −8 down.
On to `CCCC=C(CCC)[C@@H](NC(=O)c1ccc(C(F)(F)F)cc1)c1ccc(C(F)(F)F)cc1`, for which the z-score is 1.13.
To `Cc1ccccc1C(O)C1C=CC2C(=O)N(c3ccccc3)C(=O)C2N1Nc1ccccc1` (stereo not given) belongs 0.555.
Take `CCOC(=O)C[C@H]1[C@H](OC(=O)c2ccccc2-c2ccccc2)[C@@H](NC(=O)c2ccc3ccccc3c2)c2cc(OCCCO)ccc2N1C(=O)Cc1ccc(OC)cc1`: the z-score is -0.97.
For `COc1ccc(C(=O)Nc2ccc3c(c2)[C@@]2(O[C@H](CCO)[C@@H]([Si](C)(C)c4ccc(OC)cc4)[C@@H]2C)C(=O)N3Cc2ccccc2)cc1` the value was -0.0565; for `COCCOC(=O)N1C(=O)[C@@]2(c3cc(C#CCC(C(=O)OC)C(=O)OC)ccc31)[C@H](c1ccc(O)cc1)N1[C@H](c3ccccc3)[C@H](c3ccccc3)OC(=O)[C@H]1[C@@H]2C(=O)Nc1nc2ccccc2s1`, 0.978; for `C=C(COC)/C(=C/C[C@H](OC(C)=O)c1ccccc1OCCO)c1cc(C(=O)OC)ccc1OC`, 0.909.
Take `O=C1[C@H]2C=C(I)[C@H](C[C@@H]2OCCCCCCO)[C@@]12CO2`: the z-score was -1.5.
To `CCCCC(=C=CC[C@H](O)c1ccc(CO)o1)CCO` belongs 0.978.
Turning to `COc1ccccc1CN1C(=O)c2ccccc2[C@](Cc2ccccc2I)(C(=O)NCC(C)C)[C@@H]1c1ccc(CO)cc1`, the z-score was -0.747.
Regarding `C=CCC(OC(C)=O)[C@@H]1[C@@H](N(Cc2ccc(-c3ccccc3)cc2)C(=O)c2cccc3ccccc23)c2cc(OCCCO)ccc2N1C(=O)Cc1ccc(OC)cc1` (stereo not given in full), the z-score is -0.774.
In the case of `CC(C)N1C(=O)c2ccccc2[C@](C)(C(=O)NCC(F)(F)F)[C@@H]1c1ccc(CO)cc1`, the z-score was -0.337.
For `O=C1NC(=O)C2C1C=CC(C(O)c1ccc([N+](=O)[O-])cc1)N2Nc1ccccn1` (stereo not given) the value was -0.0716.
For `CN1C(=O)C2C=CC(C(O)c3ccc(-c4ccccc4)s3)N(NC(=O)OC(C)(C)C)C2C1=O` (stereo not given) the value was -0.673; for `CN(C)CCCNC(=O)[C@@]1(C)c2ccccc2C(=O)N(Cc2ccc(OC(F)(F)F)cc2)[C@H]1c1ccc(CO)cc1`, -1.7; for `COCCCNC(=O)[C@@]1(CCS(=O)(=O)c2ccccc2)COC(c2ccc(OCCCO)cc2)=N1`, 0.134.
As to `COC(=O)[C@@]1(Cc2ccc(OC)cc2)[C@H]2c3cc(C(=O)N4CCCC4)n(Cc4ccc(C(F)(F)F)nc4)c3C[C@H]2CN1C(=O)c1ccccc1`, the z-score was -0.361.
`COC(=O)C(CC#Cc1ccc2c(c1)[C@]1(C(=O)N2)[C@H](c2ccccc2OCCO)N2[C@H](c3ccccc3)[C@H](c3ccccc3)OC(=O)[C@H]2[C@@H]1C(=O)N1CCc2cc(OC)c(OC)cc2C1)C(=O)OC`: the z-score was 2.1.
For `COc1ccc(C(O)C2C=CC3C(=O)N(C)C(=O)C3N2N(c2ccccc2)c2ccccc2)cc1` (stereo not given) the value was -0.054.
To `COCCOC(=O)N1C(=O)[C@@]2(c3cc(C#CCC(C(=O)OC)C(=O)OC)ccc31)[C@H](C(=O)Nc1nc3ccccc3s1)[C@H]1C(=O)O[C@H](c3ccccc3)[C@H](c3ccccc3)N1[C@@H]2c1ccc(O)cc1` belongs 1.42; to `CC(C)(C)N1CC=CC23O[C@@H]4C=CCCOC(=O)C4[C@H]2C(=O)N(CCCCCCO)[C@@H]3C1=O` (stereo not given in full), -0.0623.
With `O=C1C[C@@](C(=O)NCc2ccccc2)(c2ccc([N+](=O)[O-])cc2)[C@@H](c2ccc(CO)cc2)N1C1CCCCC1`, the z-score was -1.69.
In the case of `Cc1ccc(S[C@]2(C(=O)NCc3ccccc3)CC(=O)N(Cc3ccccc3C(F)(F)F)[C@@H]2c2ccc(CO)cc2)cc1`, the z-score was -1.61.
For `COCCOC(=O)N1C(=O)[C@@]2(c3cc(C#CCCO)ccc31)[C@H](C(N)=O)[C@H]1C(=O)O[C@H](c3ccccc3)[C@H](c3ccccc3)N1[C@@H]2c1ccccc1OCCO` the value was 1.85.
On to `CC(C)=C1C(=O)C(c2ccccc2)=C2CN3C(=O)N(CCc4ccccc4)C(=O)[C@]3(C)[C@H]21`, for which the z-score is -0.37.
To `CC(C)(C)OC(=O)CC[C@@]1(C(=O)NCCN2CCOCC2)N=C(c2ccc(OCCCO)cc2)O[C@@H]1c1ccccc1CN=[N+]=[N-]` belongs -0.865.
